Assay outcomes deposited in PubChem BioAssay by National Center for Advancing Translational Sciences (NCATS).
Only some compounds are listed: those with a hit (about 4.6% of all), similar ones and a draw of the others.
D1 antagonist – Antagonist of Human D 1 Dopamine Receptor: qHTS; D(1A) dopamine receptor (Homo sapiens), P21728; HEK293 TREx D1 cells, calcium flux, dopamine EC80; stronger effect = lower value; activity change, negative = inhibition, % at 10 µM; actives 3.2% (n = 360,000); AID 504652, 2011; in the data active means activity change below about -30%
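Calcium flux readout: force-coupled, inducible Hek293 Trex D1 line, cells induced overnight at 30 C with tetracycline, dye-loaded 30–90 min at RT. Antagonism scored against EC80 dopamine challenge given 180 s after compound.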
D1 PAM – Potentiators of Human D1 Dopamine Receptor: qHTS; D(1A) dopamine receptor (Homo sapiens), P21728; HEK293 TREx D1 cells, calcium flux, dopamine EC20 potentiation; potentiation, % at 10 µM; actives 0.036% (n = 360,000); AID 504651, 2011; in the data active means potentiation above about 30%
TRHR ag – qHTS for Small Molecule Agonists and Allosteric Enhancers of Human TRH Receptor: Primary Screen for Agonists; activation, % at 2 µM; TRHR cells, calcium flux fluo-8, FDSS agonist mode; actives 0.18% (n = 360,000)
Target sequence (P34981 whole entry, looked up): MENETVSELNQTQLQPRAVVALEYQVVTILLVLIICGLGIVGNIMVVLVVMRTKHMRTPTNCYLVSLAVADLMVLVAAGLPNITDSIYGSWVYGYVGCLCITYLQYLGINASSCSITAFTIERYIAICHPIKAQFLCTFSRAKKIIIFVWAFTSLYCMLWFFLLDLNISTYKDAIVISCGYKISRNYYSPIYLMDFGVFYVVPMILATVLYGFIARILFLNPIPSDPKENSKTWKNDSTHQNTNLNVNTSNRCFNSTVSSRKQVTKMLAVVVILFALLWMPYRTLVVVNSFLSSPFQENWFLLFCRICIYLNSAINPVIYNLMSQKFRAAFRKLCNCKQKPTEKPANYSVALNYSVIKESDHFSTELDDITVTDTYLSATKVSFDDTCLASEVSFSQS
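Read-out: compound-evoked intracellular calcium rise in TRHR cells, fluo-8 dye, kinetic FDSS fluorescence at 1 s/cycle following a 10-cycle baseline. Cells cultured overnight before dye loading (30 min–1.5 h, RT).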
TRHR enhancer – qHTS for Small Molecule Agonists and Allosteric Enhancers of Human TRH Receptor: Primary Screen for Enhancers | Thyrotropin-releasing hormone receptor (Homo sapiens), P34981 | enhancement, % at 2 µM | actives 0.66% (n = 360,000) | TRHR cells, fluo-8 calcium fluorescence, EC20 TRH enhancement; in the data active means enhancement above about 30%
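TRHR-expressing cells loaded with fluo-8 calcium dye were read kinetically (ex 480/em 530) during compound addition, then stimulated with an EC20 of TRH (10 nM final). Enhancement of the Gq-mediated intracellular calcium response was scored.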
D1 agonist – Allosteric Agonists of the Human D1 Dopamine Receptor: qHTS; D(1A) dopamine receptor (Homo sapiens), P21728; HEK293 T-REx D1 cells, calcium flux, agonist mode; activation, % at 2 µM; actives 1% (n = 360,000); AID 504660, 2011
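Tetracycline-induced HEK293 TREx D1 cells, force-coupled to calcium signalling, were dye-loaded with a no-wash calcium kit. Compound was pin-added after a 10 s baseline. Fluorescence was read kinetically at 1 cycle/s for 180 s, with calcium rises flagged as agonism.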
Large screens that a line does not name were inactive. Unless noted, no stated cut-off is given here; in the data, active means activation above about 30%; inactive means the rest.

CC(C)N1CCc2c(sc(NC(=O)c3ccco3)c2C(N)=O)C1	none
CS(=O)(=O)c1ccc2nc(NC(=O)CCNC(=O)c3ccc(Cl)cc3)sc2c1	D1 antagonist -47
O=C(CN1C(=O)C(=O)c2ccccc21)c1ccccc1	none
O=C(NCCCN1CCN(c2ccccc2)CC1)C1CCCN(c2ncnc3c2nc2n3CCCCC2)C1 (stereo not drawn)	D1 antagonist -30.4
CN1C(=O)c2cccc3c(S(=O)(=O)N4CCCC4C(=O)O)ccc1c23 (stereo not drawn)	D1 antagonist -37.6
CCCn1nc([N+](=O)[O-])c(C(C#N)c2nc3ccccc3o2)c(Cl)c1=O (stereo not drawn)	none
CC(C)(C)C(=O)NC(=S)NNC(=O)c1ccc(-c2ccccc2)cc1	TRHR ag 58.4, D1 agonist 262.4 (no result: D1 antagonist)
Cc1occc1C(=O)N/N=C/c1cnn(C)c1C	D1 antagonist -40
CCn1ccc2cc(S(=O)(=O)N3CCCN(C(=O)NCC(=O)OC)CC3)ccc21	none
COc1ccc(S(=O)(=O)Nc2ncccn2)cc1	D1 antagonist -44
COc1cccc(CNC(=O)C2CCN(S(=O)(=O)c3cnc[nH]3)CC2)c1	D1 antagonist -39
NC(=O)c1ccccc1NS(=O)(=O)c1ccc2c(c1)OCCO2	D1 antagonist -36
O=C(Nc1cccnc1)c1ccccc1Oc1ccccc1	none
Cc1cc(C)c(/C=C/c2onc(C)c2S(=O)(=O)N2CCC(C(=O)N3CCN(c4ccccc4)CC3)CC2)c(C)c1	none
CCOC(=O)c1c(S(=O)(=O)N2CCCC(C(=O)Nc3cc(C)ccn3)C2)c(C)n(C)c1C (stereo not drawn)	D1 antagonist -33
CCOC(=O)C1CCN(Cc2oc(CO)cc(=O)c2O)CC1	TRHR enhancer 30
Cc1cc(Nc2cccc(C(F)(F)F)c2)nc2ccc(NC(=O)c3cccnc3)cc12	none
COc1cc(/C=C2\SC(=S)N(NC(=O)c3ccccc3O)C2=O)ccc1O	D1 agonist 90.1
CCCn1c(=O)c2sccc2n2c(CCCC(=O)N3CCN(c4ccc(OC)cc4)CC3)nnc12	none
c1ccc(OCCOc2cccc3cccnc23)cc1	none
COC(=O)c1cc(CNC(=O)c2ccccc2Cl)ccc1OC	D1 antagonist -30
Oc1ccccc1CNc1cccc2cccnc12	none
CCN(CC)CCOC(=O)c1ccc(NC(=O)CCCN2C(=O)/C(=C/c3cccs3)SC2=S)cc1	D1 antagonist -76.8
CC(=O)N1CCc2c(sc3c2c(=O)n(-c2cc(Cl)ccc2C)c(=O)n3Cc2ccccc2F)C1	none
CC(=O)N1CCN(c2ccc(NC(=O)c3ccc4c(c3)OCCO4)cc2)CC1	none
CCOC(=O)C1(Cc2ccccc2)CCCN(C(=O)c2ccc(-n3ccnc3)cc2)C1 (stereo not drawn)	none
Cc1sc2ncn(CC(=O)NCC(=O)N(C)C3CCCCC3)c(=O)c2c1C	D1 antagonist -34.4
CN(CC(=O)Nc1ccccc1Cl)C(=O)COC(=O)c1ccc(Cl)cc1[N+](=O)[O-]	D1 antagonist -41.9
NC(=O)C1CCN(CC(=O)Nc2ccccc2Sc2ccccc2)CC1	none
COC(=O)CN1C(C(=O)c2ccccc2)=C(OC(=O)c2ccc(F)cc2)c2ccccc2S1(=O)=O	D1 antagonist -78
COc1ccc(N=Nc2nc3cc(Br)c(Br)cc3n2C)c(OC)c1	TRHR ag 55.2, D1 agonist 88.3
CCOC(=O)CN1C(=O)C(=O)N(Cc2cccc(C)c2)C1=O	D1 agonist 32.8
CCn1cc([N+](=O)[O-])c(C(=O)N2N=C(c3cccc4ccccc34)CC2c2ccccc2O)n1 (stereo not drawn)	none
COc1c(O)ccc(/C=C(\C#N)c2nc3ccccc3[nH]2)c1[N+](=O)[O-]	none
O=C(CCN1CCCCC1)NNC(=S)NC(=O)c1ccc(Br)cc1	D1 antagonist -36
Cc1ccc(/C=C/C(=O)Nc2cc(S(=O)(=O)N3CCOCC3)ccc2N2CCOCC2)cc1	none (no result: D1 PAM)
CC1Cc2ccccc2N1Cc1cc(=O)c(OCC(=O)Nc2ccccc2)co1 (stereo not drawn)	D1 antagonist -33
CC1(C)C(c2ccc(Cl)cc2)=[N+]([O-])C2(CCCC/C2=N\O)N1O (stereo not drawn)	D1 antagonist -87
Cc1ccc(N2C(S)=C(C#N)C(=O)NC2c2ccco2)cc1 (stereo not drawn)	D1 antagonist -47.0
Cc1ccc(NC(=O)CN2CCSc3ccc(S(=O)(=O)N4CCCC4)cc32)cc1C	none
O=C(Nc1nccs1)c1ccc(CSc2nnnn2-c2ccccc2)cc1	D1 antagonist -34
O=C(NCc1ccc(F)cc1)c1cccc2c1C(=O)c1ccc(N3CCOCC3)cc1S2(=O)=O	D1 agonist 42 (no result: D1 antagonist)
COc1cccc(CNC(=O)c2ccc(NC(=O)CC3SC(N4CCCCC4)=NC3=O)cc2)c1 (stereo not drawn)	none
CC(C)CCN(Cc1ccco1)S(=O)(=O)c1csc(C(N)=O)c1	none
Cc1ccc(OCCSc2nc3ccccc3n2CC(=O)N2CCCCC2)cc1C	none
CC(=O)c1cc(-c2ccc(F)cc2)n(CC(=O)NC2CCCCCC2)c1C	none
CC(NC(=O)CSc1nnc(-c2cc3cc(Cl)ccc3o2)n1C)c1ccccc1 (stereo not drawn)	TRHR enhancer 31.8
Cc1ccc(CSc2ccc(S(=O)(=O)N3CCCC3)cn2)cc1	none
COc1ccc(N(CC(=O)NC(C)(C)C)C(=O)CCC(=O)Nc2nccs2)c(OC)c1	D1 antagonist -31
CC(C)c1c(C(=O)N/N=C/c2cccnc2)nnn1-c1nonc1N	none
Cc1cccc(C(=O)N2CCN=C2SCc2ccc([N+](=O)[O-])cc2)c1	none
N#Cc1cccc(NC(=O)Nc2cccs2)c1	D1 antagonist -53.3, D1 agonist 42.0
CCOc1ccc(C2=NC(c3ccncc3)=Nc3ccc(C)cc3N2)cc1OCC	none
CCc1ccc(C(=O)C(C)OC(=O)CNS(=O)(=O)c2ccc(C)cc2)cc1 (stereo not drawn)	D1 agonist 32
COc1cccc(CC(=O)N2CCN(c3ccccc3[N+](=O)[O-])CC2)c1	D1 antagonist -40
COc1cc(CNCc2ccccn2)ccc1OCc1c(Cl)cccc1Cl	D1 agonist 41
CC(C)CN(CC(C)C)S(=O)(=O)N1CCC(C(=O)NCc2ccc(F)cc2)CC1	D1 antagonist -67
O=S(=O)(Nc1ccc(Cl)cc1)c1ccc(NS(=O)(=O)c2ccc3c(c2)OCCO3)cc1	D1 agonist 61
